In PubChem BioAssay (NCATS):
Unmarked numbers belong to inactive results. Calls follow the shape of the dose curve; as a rule, active = well fitted curve in the direction sought with a large enough effect; inconclusive = small, poorly fitted or top-dose-only effect, or another doubt; inactive = no such curve, though single readings can be large; an effect the other way counts as inactive or inconclusive.

experiment: qHTS for inhibitors of adenylyl cyclases using a fission yeast platform: a pilot screen against the NCATS LOPAC library (AID 1347410);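 also: plate controls were DMSO vehicle for no effect and DPI positive control for full effect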; conditions: S. pombe CHP2027, fbp1-GFP fluorescence, 18 h, yeast expressing mammalian AC9 and human GNAS; series mostly up to 57.5 µM; activity, positive = inhibition (GFP gain): at the top concentration
Procedure, shortened: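 Fission yeast qHTS: CHP2027 cells (AC9-GNAS-PDE4D2, fbp1-GFP), 5x10^6 cells/mL working density, EMM + His/Lys/Ura; LOPAC at up to 57 µM final; 18 h dark, 30C; GFP by laser cytometry. DPI positive control, DMSO vehicle.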

`CNc1ncnc2c1ncn2[C@@H]1O[C@H](CO)[C@@H](O)[C@H]1O` and `OC[C@H]1O[C@@H](n2cnc3c(NC4CCCCC4)ncnc32)[C@H](O)[C@@H]1O` are the same in “activity, positive = inhibition (GFP gain)” value: -0.438% for the first, -0.438% for the second.

Going from `NC(CCCP(=O)(O)O)C(=O)O` (stereo unspecified) to `O=C(O)CNC(=O)C(CS)Cc1ccccc1` (stereo unspecified), the “activity, positive = inhibition (GFP gain)” value falls from 1.31% to -0.137%.

`Cc1cc2c(cc1Cl)N(C(=O)Nc1ccc(Oc3cccnc3C)nc1)CC2` and `N#C/C(=C\c1ccc(-c2cc(Cl)ccc2Cl)o1)C(=O)Nc1cccc2ncccc12` are the same in “activity, positive = inhibition (GFP gain)” value: -0.438% for the first, -0.438% for the second.

Going from `C[N+]1(C)CCC(OC(=O)C(c2ccccc2)c2ccccc2)CC1` to `C[C@@H](CN1CCC(Cc2ccccc2)CC1)[C@@H](O)c1ccc(O)cc1`, the “activity, positive = inhibition (GFP gain)” value rises from 0.262% to 0.768%.

Going from `Fc1cccc(/C=N/N=C/c2cccc(F)c2)c1` to `COc1ccc(NC(=O)/C=C/c2ccc(Cl)cc2)cc1`, the “activity, positive = inhibition (GFP gain)” value falls from 0.392% to 0.058%.

Going from `COc1ccccc1CNCCCCCCNCCCCCCCCNCCCCCCNCc1ccccc1OC` to `CCCCCCCCCCCCCCCC(=O)OC(CC(=O)O)C[N+](C)(C)C` (stereo unspecified), the “activity, positive = inhibition (GFP gain)” value rises from -0.438% to 1.54%.

Going from `CC12C(=O)OC(=O)C1(C)C1CCC2O1` (stereo unspecified) to `C=CC(C)=C[C@@]1(C)SC(=O)C(C)=C1O`, the “activity, positive = inhibition (GFP gain)” value rises from -0.438% to -0.0673%.

Going from `CN(C)c1nc(N)c(C(=O)N=C(N)N)nc1Cl` to `CC(=O)/C=C1\C(=O)N(C)c2ccccc21`, the “activity, positive = inhibition (GFP gain)” value falls from 0.262% to -0.438%.

First: O=C(O)CC1CCCc2ccccc2C1O (stereo unspecified)
Second: Oc1cc2c(cc1O)CN(C(=S)NCCc1ccc(Cl)cc1)CCC2
The “activity, positive = inhibition (GFP gain)” value of the first is lower: -0.438% for the first, 0.0951% for the second.

First: CCN(CC)c1ncnc2c1ncn2[C@@H]1O[C@H](COP(=O)(O)OP(=O)(O)C(Br)(Br)P(=O)(O)O)[C@@H](O)[C@H]1O
Second: O=[N+]([O-])c1ccc(CSc2ncnc3c2ncn3[C@@H]2O[C@H](CO)[C@@H](O)[C@H]2O)cc1
The “activity, positive = inhibition (GFP gain)” value of the first is higher: 1.19% for the first, -0.438% for the second.

First: Cc1ccc(S(=O)(=O)/C=C/C#N)cc1
Second: CC(C)(C)c1ccc(S(=O)(=O)/C=C/C#N)cc1
The “activity, positive = inhibition (GFP gain)” value of the first is lower: -0.438% for the first, -0.0487% for the second.

First: Clc1ccc(N2CCN(Cc3cc4ccccn4n3)CC2)cc1
Second: CCCCCCCC/C=C\CCCCCCCC(=O)NCCO
The “activity, positive = inhibition (GFP gain)” value of the first is lower: -0.438% for the first, 0.708% for the second.

experiment: Validation qHTS assay for inhibitors of Activation Induced Cytidine Deaminase (AID): UDG Counterscreen signal (AID 1347427); conditions: biochemical UDG counterscreen, fluorescence signal; series mostly up to 115 µM; activity, negative = inhibition: at the top concentration; also: 0% is about no effect
Procedure, shortened: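 Counterscreen read of UDG activity (2 U/mL, 4/3x) in the FRET deamination format with AID (1 uM, 4/3x), DJC20/DJC23 substrates (250 nM, 4x), 4 h at room temperature. NaOH stop, fluorescence at 560 ex/665 em.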

First: Nc1nc(Cl)nc2c1ncn2[C@@H]1O[C@H](COP(=O)(O)OP(=O)(O)OP(=O)(O)O)[C@@H](O)[C@H]1O
Second: CSc1nc(N)c2ncn([C@@H]3O[C@H](COP(=O)(O)OP(=O)(O)OP(=O)(O)O)[C@@H](O)[C@H]3O)c2n1
The “activity, negative = inhibition” value of the first is higher: 6.03% for the first, -3.83% for the second.

First: CCCN(CC1CC1)c1nc(C)nc(Nc2c(Cl)cc(Cl)cc2Cl)c1Cl
Second: Cc1cc2c(cc1Cl)N(C(=O)Nc1ccc(Oc3cccnc3C)nc1)CC2
The “activity, negative = inhibition” value of the first is higher: 2.5% for the first, -0.757% for the second.

Going from `Nc1nc(SCc2ccc([N+](=O)[O-])cc2)c2ncn([C@@H]3O[C@H](CO)[C@@H](O)[C@H]3O)c2n1` to `O=[N+]([O-])c1ccc(CSc2ncnc3c2ncn3[C@@H]2O[C@H](CO)[C@@H](O)[C@H]2O)cc1`, the “activity, negative = inhibition” value falls from 13.2% to 10.6%.

First: Nc1ncnc2c1ncn2[C@@H]1O[C@H](COP(=O)(O)OP(=O)(O)OP(=O)(O)OP(=O)(O)OC[C@@H]2O[C@H](n3cnc4c(N)ncnc43)[C@@H](O)[C@H]2O)[C@@H](O)[C@H]1O
Second: NC(=O)C1=CN(C2OC(COP(=O)(O)OP(=O)(O)OC[C@H]3O[C@@H](n4cnc5c(N)ncnc54)[C@H](OP(=O)(O)O)[C@@H]3O)C(O)C2O)C=CC1 (stereo partly specified)
The “activity, negative = inhibition” value of the first is higher: 7.19% for the first, -3.86% for the second.

First: COc1ccc2c(c1)CCC1C2CC[C@@]2(C)C1CC[C@@H]2NCCCCCCN1C(=O)CCC1=O (stereo partly specified)
Second: COc1cc(OC)c(/C=C2/C(=O)Nc3ccccc32)c(OC)c1
The “activity, negative = inhibition” value of the first is lower: 8.13% for the first, 10.5% for the second.

Compared with `O=C(O)c1cc(=O)c2c(Cl)cc(Cl)cc2[nH]1`, `N#C/C(=C\c1ccc(-c2cc(Cl)ccc2Cl)o1)C(=O)Nc1cccc2ncccc12` is lower in “activity, negative = inhibition” value: 14.5% for the first, -1.38% for the second.

Going from `Oc1ccc(C2CNCc3sccc32)cc1O` (stereo unspecified) to `Oc1cc2c(cc1O)CN(C(=S)NCCc1ccc(Cl)cc1)CCC2`, the “activity, negative = inhibition” value rises from 1.42% to 3.25%.

Going from `CNC(=O)[C@H]1O[C@@H](n2cnc3c(NCc4ccc(N)cc4)ncnc32)[C@H](O)[C@@H]1O` to `CNc1ncnc2c1ncn2[C@@H]1O[C@H](CO)[C@@H](O)[C@H]1O`, the “activity, negative = inhibition” value rises from -3.19% to 3.6%.

First: O=C(O)c1cc([N+](=O)[O-])ccc1NCCCc1ccccc1
Second: O=C(O)CNC(=O)C(CS)Cc1ccccc1 (stereo unspecified)
The “activity, negative = inhibition” value of the first is lower: 8.4% for the first, 14.5% for the second.

First: CC(=O)SCC[N+](C)(C)C
Second: CCCCCCCCCCCCCCCC(=O)OC(CC(=O)O)C[N+](C)(C)C (stereo unspecified)
The “activity, negative = inhibition” value of the first is higher: 11.3% for the first, 5.07% for the second.

Compared with `NC(CCCP(=O)(O)O)C(=O)O` (stereo unspecified), `CCN(CC)c1ncnc2c1ncn2[C@@H]1O[C@H](COP(=O)(O)OP(=O)(O)C(Br)(Br)P(=O)(O)O)[C@@H](O)[C@H]1O` is lower in “activity, negative = inhibition” value: 12.5% for the first, -1.9% for the second.

Going from `C[N+]1(C)CCC(OC(=O)C(c2ccccc2)c2ccccc2)CC1` to `C[C@@H](CN1CCC(Cc2ccccc2)CC1)[C@@H](O)c1ccc(O)cc1`, the “activity, negative = inhibition” value falls from 12.2% to 7.52%.

Going from `Fc1cccc(/C=N/N=C/c2cccc(F)c2)c1` to `COc1ccc(NC(=O)/C=C/c2ccc(Cl)cc2)cc1`, the “activity, negative = inhibition” value rises from 8.15% to 9.3%.

First: COc1ccccc1CNCCCCCCNCCCCCCCCNCCCCCCNCc1ccccc1OC
Second: CCCCCCCC/C=C\CCCCCCCC(=O)NCCO
The “activity, negative = inhibition” value of the first is higher: 11.8% for the first, -2.06% for the second.

First: CC12C(=O)OC(=O)C1(C)C1CCC2O1 (stereo unspecified)
Second: C=CC(C)=C[C@@]1(C)SC(=O)C(C)=C1O
The “activity, negative = inhibition” value of the first is higher: 14.2% for the first, 6.37% for the second.

First: OC[C@H]1O[C@@H](n2cnc3c(NC4CCCCC4)ncnc32)[C@H](O)[C@@H]1O
Second: O=C(O)CC1CCCc2ccccc2C1O (stereo unspecified)
The “activity, negative = inhibition” value of the first is lower: 15.2% for the first, 17.7% for the second.

First: CN(C)c1nc(N)c(C(=O)N=C(N)N)nc1Cl
Second: CC(=O)/C=C1\C(=O)N(C)c2ccccc21
The “activity, negative = inhibition” value of the first is higher: 14% for the first, -8.72% for the second.

First: Cc1ccc(S(=O)(=O)/C=C/C#N)cc1
Second: CC(C)(C)c1ccc(S(=O)(=O)/C=C/C#N)cc1
The “activity, negative = inhibition” value of the first is lower: 11.2% for the first, 12.7% for the second.

For `Clc1ccc(N2CCN(Cc3cc4ccccn4n3)CC2)cc1`, the “activity, negative = inhibition” value was 6.72%.
